# Data taken from PubChem BioAssay (Tox21).
# “And” between values parts separate entries of the source, which are not always exact repeats. Identical values can stand only once. Results filed as inconclusive are left out. Entries that show only a call come without a potency. The source made the active and inactive calls. Unless noted, calls follow the shape of the dose curve; as a rule, active = well fitted curve in the direction sought with a large enough effect in the repeat runs; inconclusive = weak or mixed curves; inactive = no such curve, though single readings can be large; an effect the other way counts as inactive or inconclusive.
# Assays:
# [1] = qHTS assay to identify aromatase inhibitors - cell viability counter screen (AID 743084);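 also: cells stimulated with testosterone during compound exposure; nearly all actives have a fitted effect of over 55% in size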; also: potency is read from the fitted curve at half-maximal effect
# [2] = biological target: Aryl hydrocarbon receptor (Homo sapiens) (UniProt P35869); test: qHTS assay to identify small molecule that activate the aryl hydrocarbon receptor (AhR) signaling pathway (AID 743085); also: nearly all actives have a fitted effect of over 15% in size; also: potency is read from the fitted curve at half-maximal effect;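 as to activation: HG2L7.5c1 human HepG2 liver cells with stably integrated DRE-driven firefly reporter; series mostly up to about 70 µM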
# Chain of Aryl hydrocarbon receptor (Homo sapiens) (P35869 whole entry, looked up): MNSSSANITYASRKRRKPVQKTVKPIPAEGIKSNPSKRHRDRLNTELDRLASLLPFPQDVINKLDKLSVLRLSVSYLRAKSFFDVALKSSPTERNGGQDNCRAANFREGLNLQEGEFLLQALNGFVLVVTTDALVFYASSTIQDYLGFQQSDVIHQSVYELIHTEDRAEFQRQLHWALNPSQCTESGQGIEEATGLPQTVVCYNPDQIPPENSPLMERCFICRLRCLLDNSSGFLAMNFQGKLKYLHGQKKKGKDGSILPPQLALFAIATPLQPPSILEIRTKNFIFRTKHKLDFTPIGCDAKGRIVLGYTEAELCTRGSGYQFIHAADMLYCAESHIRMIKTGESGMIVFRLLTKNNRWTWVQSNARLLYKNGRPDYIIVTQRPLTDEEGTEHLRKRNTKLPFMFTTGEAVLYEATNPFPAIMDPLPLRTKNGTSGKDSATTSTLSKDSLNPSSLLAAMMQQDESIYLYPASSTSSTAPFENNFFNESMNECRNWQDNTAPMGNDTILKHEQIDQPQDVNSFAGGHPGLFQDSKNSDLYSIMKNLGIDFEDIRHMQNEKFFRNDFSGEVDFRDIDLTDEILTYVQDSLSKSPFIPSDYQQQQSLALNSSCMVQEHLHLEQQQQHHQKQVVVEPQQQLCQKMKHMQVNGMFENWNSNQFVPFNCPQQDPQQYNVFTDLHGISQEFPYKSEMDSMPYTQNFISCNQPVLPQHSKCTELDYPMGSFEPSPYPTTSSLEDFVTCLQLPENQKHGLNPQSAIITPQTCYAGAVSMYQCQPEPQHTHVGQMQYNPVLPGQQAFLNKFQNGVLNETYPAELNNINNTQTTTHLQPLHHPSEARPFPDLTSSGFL
# How it was run: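 Reporter assay in engineered HepG2 line HG2L7.5c1, whose plasmid carries twenty dioxin responsive elements upstream of firefly luciferase. Treatment lasted 24 h at 37C; ONE-Glo luminescence gauged induction.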
# [3] = qHTS assay to identify small molecule that activate the aryl hydrocarbon receptor (AhR) signaling pathway - cell viability counter screen (AID 743086); also: nearly all actives have a fitted effect of over 45% in size; also: potency is read from the fitted curve at half-maximal effect
# How it was run: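 Cytotoxicity counter screen: CellTiter-Fluor signal (30 min, 37 C) in 4000 HepG2 cells/well carrying the DRE-luciferase reporter, following 24 h compound exposure at 37 C.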
# [4] = qHTS assay to identify small molecule antagonists of the peroxisome proliferator-activated receptor gamma (PPARg) signaling pathway - cell viability counter screen (AID 743194); also: nearly all actives have a fitted effect of over 55% in size; also: potency is read from the fitted curve at half-maximal effect
# How it was run: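 Viability was measured as CellTiter-Glo luminescence in GeneBLAzer PPARg UAS-bla HEK293H cells. These cells had been exposed 17 h at 37 C to compounds together with rosiglitazone at 50 nM final, with the beta-lactamase readout taken in the same wells.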
# [5] = qHTS assay for small molecule agonists of the antioxidant response element (ARE) signaling pathway (AID 743202; active = well fitted activation curve with a large enough effect in the signal ratio in the repeat runs, not every such curve was filed as active; the % refers to the signal ratio)
# How it was run: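 Beta-lactamase reporter activity, read as fluorescence intensity, reflects ARE/Nrf2 pathway induction in HepG2 cells after 16 h compound exposure at 37 C; substrate loading was 2 h at room temperature.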
# [6] = qHTS assay for small molecule agonists of the antioxidant response element (ARE) signaling pathway - cell viability counter screen (AID 743203; calls by dose curve; also: nearly all actives have a fitted effect of over 55% in size; also: potency is read from the fitted curve at half-maximal effect)
# How it was run: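 Measured in the same wells as the beta-lactamase ARE reporter, this read-out is CellTiter-Glo luminescence from HepG2 ARE-bla cells given compounds for 16 hrs.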
# [7] = qHTS assay for small molecule activators of the heat shock response signaling pathway - cell viability counter screen (AID 743209); also: nearly all actives have a fitted effect of over 50% in size; also: potency is read from the fitted curve at half-maximal effect
# How it was run: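 Same-well multiplex: after 2.5 h room-temperature incubation with LiveBLAzer B/G substrate and fluorescence reading, CellTiter-Glo reagent was added to HSE-bla HeLa cells that had received compound for 5 h at 37 C; luminescence read after 30 min.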
# [8] = qHTS assay to identify small molecule agonists of the peroxisome proliferator-activated receptor delta (PPARd) signaling pathway - cell viability counter screen (AID 743211); also: nearly all actives have a fitted effect of over 55% in size; also: potency is read from the fitted curve at half-maximal effect
# How it was run: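 Multiplexed format: after the 2 h room-temperature LiveBLAzer B/G FRET step, CellTiter-Glo was added to the same wells. Luminescence after 30 min gave cell viability; compound exposure was 17 h at 37C.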
# [9] = biological target: Peroxisome proliferator-activated receptor delta (Homo sapiens) (UniProt Q03181); test: qHTS assay to identify small molecule agonists of the peroxisome proliferator-activated receptor delta (PPARd) signaling pathway (AID 743212; calls by dose curve;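 also: HEK293H cells with PPARd UAS beta-lactamase reporter GeneBLAzer system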)
# Chain of Peroxisome proliferator-activated receptor delta (Homo sapiens) (Q03181 whole entry, looked up): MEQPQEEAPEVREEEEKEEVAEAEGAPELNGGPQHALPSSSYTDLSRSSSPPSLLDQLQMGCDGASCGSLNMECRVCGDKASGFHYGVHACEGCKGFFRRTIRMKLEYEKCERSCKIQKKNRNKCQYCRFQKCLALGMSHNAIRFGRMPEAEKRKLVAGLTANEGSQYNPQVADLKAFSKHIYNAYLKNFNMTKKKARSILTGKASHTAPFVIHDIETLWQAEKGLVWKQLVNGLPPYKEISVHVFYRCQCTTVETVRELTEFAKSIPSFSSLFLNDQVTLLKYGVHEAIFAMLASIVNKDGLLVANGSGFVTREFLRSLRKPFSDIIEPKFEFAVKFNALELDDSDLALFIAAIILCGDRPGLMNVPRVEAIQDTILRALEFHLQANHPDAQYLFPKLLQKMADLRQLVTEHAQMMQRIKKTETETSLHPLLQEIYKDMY
# How it was run: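 Steps: seed PPARd-bla HEK293H cells; incubate 5 h, 37 C, 5% CO2; add compounds in DMSO; incubate, 37 C; add LiveBLAzer B/G FRET substrate; hold 2 h at room temperature; measure fluorescence.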
# [10] = qHTS assay to identify small molecule antagonists of the peroxisome proliferator-activated receptor delta (PPARd) signaling pathway - cell viability counter screen (AID 743213); also: nearly all actives have a fitted effect of over 50% in size; also: potency is read from the fitted curve at half-maximal effect
# How it was run: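 Viability counter-screen, qHTS format: PPARd-bla HEK293H, L165041 300 nM final, 17 h compound exposure at 37 C, CellTiter-Glo luminescence after 30 min RT.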
# [11] = qHTS assay to identify small molecule agonists of the farnesoid-X-receptor (FXR) signaling pathway - cell viability counter screen (AID 743218); also: nearly all actives have a fitted effect of over 45% in size; also: potency is read from the fitted curve at half-maximal effect
# How it was run: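 Readout: CellTiter-Glo luminescence, 30 min RT, multiplexed after the FXR-bla FRET reading. HEK 293T FXR-UAS-bla cells received compound 5 h post-plating and were incubated 16 h at 37 C.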
# [12] = biological target: Bile acid receptor (Homo sapiens) (UniProt Q96RI1); test: qHTS assay to identify small molecule agonists of the farnesoid-X-receptor (FXR) signaling pathway (AID 743220; active = well fitted activation curve with a large enough effect in the signal ratio in the repeat runs, not every such curve was filed as active; the % refers to the signal ratio)
# Chain of Bile acid receptor (Homo sapiens) (Q96RI1 whole entry, looked up): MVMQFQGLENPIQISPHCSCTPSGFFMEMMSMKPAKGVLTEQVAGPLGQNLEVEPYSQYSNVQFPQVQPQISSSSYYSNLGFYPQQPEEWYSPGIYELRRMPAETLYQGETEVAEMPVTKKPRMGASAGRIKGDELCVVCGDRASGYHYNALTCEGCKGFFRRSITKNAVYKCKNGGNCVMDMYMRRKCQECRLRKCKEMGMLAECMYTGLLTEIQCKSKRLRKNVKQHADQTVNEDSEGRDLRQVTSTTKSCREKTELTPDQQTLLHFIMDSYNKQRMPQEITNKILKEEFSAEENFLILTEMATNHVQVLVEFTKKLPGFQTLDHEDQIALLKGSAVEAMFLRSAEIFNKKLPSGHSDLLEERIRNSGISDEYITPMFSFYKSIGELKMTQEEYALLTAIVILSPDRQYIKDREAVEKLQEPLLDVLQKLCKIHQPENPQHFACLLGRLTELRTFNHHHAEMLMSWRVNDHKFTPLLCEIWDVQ
# How it was run: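 FXR-UAS-bla HEK 293T cells carrying a UAS-driven beta-lactamase reporter were plated for 5 h at 37C/5% CO2, then exposed to DMSO-dissolved Tox21 10K compounds for 16 h at 37C. A LiveBLAzer B/G FRET substrate was loaded for 2 h at room temperature before fluorescence reading.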
# [13] = qHTS assay to identify small molecule antagonists of the farnesoid-X-receptor (FXR) signaling pathway - cell viability counter screen (AID 743221; active = well fitted cell-killing curve with a large enough effect in the repeat runs, not every such curve was filed as active; also: nearly all actives have a fitted effect of over 50% in size; also: potency is read from the fitted curve at half-maximal effect)
# How it was run: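 CellTiter-Glo, 30 min RT, luminescence; same wells as the LiveBLAzer FRET read. Cells: FXR-UAS-bla HEK 293T. Treatment: compound with chenodeoxycholic acid 50 uM final, 16 h at 37 C.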
# [14] = biological target: Vitamin D3 receptor (Homo sapiens) (UniProt P11473); test: qHTS assay to identify small molecule antagonists of the vitamin D receptor (VDR) signaling pathway (AID 743223; active = well fitted inhibition curve with a large enough effect in the signal ratio in the repeat runs, not every such curve was filed as active; the % refers to the signal ratio; also: potency is read from the fitted curve at half-maximal effect)
# Chain of Vitamin D3 receptor (Homo sapiens) (P11473 whole entry, looked up): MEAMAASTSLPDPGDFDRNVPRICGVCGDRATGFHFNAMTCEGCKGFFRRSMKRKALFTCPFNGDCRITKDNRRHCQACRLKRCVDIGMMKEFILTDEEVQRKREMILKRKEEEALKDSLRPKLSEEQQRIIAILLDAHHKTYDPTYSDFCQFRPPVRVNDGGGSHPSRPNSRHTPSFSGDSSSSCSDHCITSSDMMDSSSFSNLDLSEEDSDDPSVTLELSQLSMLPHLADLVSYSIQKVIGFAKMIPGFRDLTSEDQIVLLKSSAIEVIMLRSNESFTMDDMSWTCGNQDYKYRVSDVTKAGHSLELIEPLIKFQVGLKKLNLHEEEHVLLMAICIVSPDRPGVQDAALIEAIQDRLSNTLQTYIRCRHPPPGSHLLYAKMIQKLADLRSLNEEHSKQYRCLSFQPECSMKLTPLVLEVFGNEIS
# How it was run: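 After VDR-bla cells are plated and left 4 h at 37C, DMSO-dissolved compounds and 3 nM (final) calcitriol agonist are added. Incubation continues 16 h at 37C; FRET beta-lactamase substrate then develops 2 h at room temperature.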
# [15] = qHTS assay for small molecule activators of the heat shock response signaling pathway (AID 743210; active = well fitted activation curve with a large enough effect in the signal ratio in the repeat runs, with a control signal flat, not every such curve was filed as active; the % refers to the signal ratio;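 also: HeLa cells with beta-lactamase reporter driven by heat shock elements; series mostly up to about 63 µM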)
# How it was run: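 Fluorescence from a cleaved B/G FRET substrate (2.5 h, room temp) reports HSE-driven beta-lactamase in HeLa cells treated 5 h at 37 C with DMSO-dissolved compounds.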
# [16] = biological target: Peroxisome proliferator-activated receptor delta (Homo sapiens) (UniProt Q03181); test: qHTS assay to identify small molecule antagonists of the peroxisome proliferator-activated receptor delta (PPARd) signaling pathway (AID 743215; active = well fitted inhibition curve with a large enough effect in the signal ratio in the repeat runs, not every such curve was filed as active; the % refers to the signal ratio;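 also: cells stimulated with agonist L165041 at 300 nM final during compound exposure; series mostly up to about 62 µM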)
# How it was run: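 Fluorescence from cleaved LiveBLAzer B/G FRET substrate (2 h, room temperature) reports PPARd-driven beta-lactamase in HEK293H UAS-bla cells. Cells had been treated 17 h at 37 C with compound plus 300 nM final L165041.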
# [17] = biological target: Bile acid receptor (Homo sapiens) (UniProt Q96RI1); test: qHTS assay to identify small molecule antagonists of the farnesoid-X-receptor (FXR) signaling pathway (AID 743217; active = well fitted inhibition curve with a large enough effect in the signal ratio in the repeat runs, not every such curve was filed as active; the % refers to the signal ratio)
# How it was run: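 FRET fluorescence after 2 h room-temperature LiveBLAzer loading gives the readout. Prior step: FXR-bla HEK 293T cells, seeded and incubated 5 h, received test compounds plus 50 uM final CDCA for 16 h at 37 °C.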
# [18] = biological target: Vitamin D3 receptor (Homo sapiens) (UniProt P11473); test: qHTS assay to identify small molecule agonists of the vitamin D receptor (VDR) signaling pathway (AID 743222; calls by dose curve)
# How it was run: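 Following 4 h attachment at 37C, VDR-bla cells (2,000 per well) received DMSO-dissolved compounds or controls. After 16 h incubation, LiveBLAzer B/G FRET substrate was added and fluorescence read 2 h later at room temperature.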
# [19] = biological target: Peroxisome proliferator-activated receptor gamma (Homo sapiens) (UniProt P37231); test: qHTS assay to identify small molecule agonists of the peroxisome proliferator-activated receptor gamma (PPARg) signaling pathway (AID 743094; active = well fitted activation curve with a large enough effect in the signal ratio in the repeat runs, not every such curve was filed as active; the % refers to the signal ratio)
# Chain of Peroxisome proliferator-activated receptor gamma (Homo sapiens) (P37231 whole entry, looked up): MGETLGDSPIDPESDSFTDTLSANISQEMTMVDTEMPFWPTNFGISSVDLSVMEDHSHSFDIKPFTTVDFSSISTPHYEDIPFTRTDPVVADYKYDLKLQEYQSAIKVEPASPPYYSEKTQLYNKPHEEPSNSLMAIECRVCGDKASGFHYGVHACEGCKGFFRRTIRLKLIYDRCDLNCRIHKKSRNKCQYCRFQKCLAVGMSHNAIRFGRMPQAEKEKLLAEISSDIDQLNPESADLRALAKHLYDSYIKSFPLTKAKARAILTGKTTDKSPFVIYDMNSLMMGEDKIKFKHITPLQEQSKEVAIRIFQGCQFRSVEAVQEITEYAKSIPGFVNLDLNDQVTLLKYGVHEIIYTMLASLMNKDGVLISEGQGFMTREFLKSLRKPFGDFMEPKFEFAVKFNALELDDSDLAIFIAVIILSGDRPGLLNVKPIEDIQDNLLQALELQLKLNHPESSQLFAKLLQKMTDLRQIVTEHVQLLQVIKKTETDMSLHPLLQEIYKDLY
# How it was run: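 Cell-based bla reporter, HEK293H background, PPARg-driven UAS. Pre-incubation 5 h, 37C, 5% CO2. Compound 17 h, 37C. Substrate 1 h RT; fluorescence.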
# [20] = biological target: Peroxisome proliferator-activated receptor gamma (Homo sapiens) (UniProt P37231); test: qHTS assay to identify small molecule antagonists of the peroxisome proliferator-activated receptor gamma (PPARg) signaling pathway (AID 743191; calls by dose curve; also: series mostly up to about 63 µM; nearly all actives have a fitted effect of over 30% in size)
# How it was run: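 Beta-lactamase reporter under UAS control in HEK293H PPARg-bla cells; compound treatment 17 h at 37C. Read-out: fluorescence intensity after 1 h room-temperature incubation with LiveBLAzer B/G FRET substrate.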
Compound,Potency [1],Potency [2],Potency [3],Potency [4],Potency [5],Potency [6],Potency [7],Potency [8],Potency [9],Potency [10],Potency [11],outcome [12],Potency [13],Potency [14],outcome [15],Potency [16],Potency [17],Potency [18],Potency [19],Potency [20]
CCN(Cc1c(F)cccc1Cl)c1c([N+](=O)[O-])cc(C(F)(F)F)cc1[N+](=O)[O-],inactive,inactive,inactive,inactive,inactive,inactive,inactive,17.4 µM (active),inactive,17.4 µM (active),19.5 µM (active),inactive,21.9 µM (active),inactive,,,,,,
CCc1nc(N)nc(N)c1-c1ccc(Cl)cc1,inactive,inactive,inactive,inactive,,5.31 µM (active),inactive,,inactive,inactive,,inactive,24.9 µM (active),inactive,inactive,inactive,inactive,inactive,,
O=C(O)c1ccccc1,inactive,inactive,inactive,,inactive,inactive,inactive,inactive,,inactive,inactive,,inactive,inactive,,,,inactive,inactive,inactive
C1CCC(C(CC2CCCCN2)C2CCCCC2)CC1 (stereo not given),18.8 µM (active),inactive,18.8 µM (active),33.5 µM (active),,29.8 µM (active),33.5 µM (active),26.6 µM (active),,,23.7 µM (active),,,21.3 µM (active),,,,inactive,,inactive
O=C1O[C@H]([C@@H](O)CO)C(O)=C1O,inactive,inactive,inactive,,inactive,inactive,inactive,inactive,,inactive,inactive,,inactive,,,,,,inactive,inactive
CCCCOC(=O)c1ccc(O)cc1,inactive,inactive,inactive,,inactive,inactive,inactive,inactive,inactive,inactive,inactive,inactive,inactive,inactive,inactive,inactive,inactive,inactive,inactive,
Nc1c2c(nc3ccccc13)CCCC2,inactive,4.86 µM (active) and 61.1 µM (active),inactive,,inactive,inactive,inactive,inactive,,inactive,inactive,,inactive,,inactive,,,,inactive,inactive
CCCC[P+](CCCC)(CCCC)CCCC,inactive,inactive,inactive,inactive,inactive,inactive,inactive,inactive,,inactive,inactive,inactive,inactive,inactive,inactive,,inactive,inactive,,
COc1ccc(CN(CCN(C)C)c2ccccn2)cc1,inactive,inactive,inactive,,inactive,inactive,inactive,inactive,inactive,inactive,inactive,,inactive,,inactive,,,,,
